PubChem BioAssay (Tox21)
Calls of active or inactive are those of the source. A call without a number means that no potency is given here. Calls come from the whole dose curve; as a rule, active = well fitted curve in the direction sought with a large enough effect in the repeat runs; inconclusive = weak or mixed curves; inactive = flat fitted curve, though single readings scatter.

test: qHTS assay to test for compound auto fluorescence at 460 nm (blue) in HEK293 cells (AID 720678); details: blue autofluorescence 405/460 nm; series mostly up to 91.3 µM
Summary of the method: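 Cells were seeded and left to adhere for 4-5 hr at 37C. Compounds were then pin-transferred. After an overnight incubation at 37C under 5% CO2, intrinsic fluorescence at 405/460 nm was measured and referenced to triamterene.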

Compound	Potency	fluorescence, % of triamterene
CC(=O)OC(C)(C)C	inactive	–
CC(C)(O)c1ccccc1	inactive	–
OCC(CO)(CO)COCC(CO)(CO)CO	inactive	–
C[C@H](O)C(=O)Nc1c(I)c(C(=O)NC(CO)CO)c(I)c(C(=O)NC(CO)CO)c1I	–	-0.0154% [at 18.6 µM] (inactive)
CSc1ccc(C=O)cc1	inactive	–
NCC[C@H](O)C(=O)N[C@@H]1C[C@H](N)[C@@H](O[C@H]2O[C@H](CN)[C@@H](O)[C@H](O)[C@H]2O)[C@H](O)[C@H]1O[C@H]1O[C@H](CO)[C@@H](O)[C@H](N)[C@H]1O	inactive	–
CCN1CCN(c2cc3c(cc2F)c(=O)c(C(=O)O)cn3C2CC2)CC1	inactive	–
CCCCCCCCCCCCCCC	inactive	–
C/C=C1\C(=O)C[C@H]2[C@@H]3CCC4=CC(=O)CC[C@]4(C)[C@H]3CC[C@]12C	inactive	–
c1cc(CN2CCCCC2)cc(OCCCNc2nc3ccccc3s2)c1	inactive	–
CC(C)(C)N(CCO)CCO	inactive	–
COc1cc(C)cc(O)c1	inactive	–
COc1ccc(NC(C)=O)cc1	inactive	–
CC(=O)c1ccc(C)cc1	inactive	–
COC(C(=O)O)c1ccccc1 (stereo not given)	inactive	–
COc1ccc(COC=O)cc1	inactive	–
CCCCC=O	inactive	–
C#CC(O)CCCCC (stereo not given)	inactive	–

Compound	Potency	fluorescence, % of triamterene
COc1cc(CCC(C)=O)ccc1O	inactive	–
NC(N)=NS(=O)(=O)c1ccc(N)cc1	–	0.195% [at 18.6 µM] (inactive)
NC(=O)c1ncn([C@@H]2O[C@H](CO)[C@@H](O)[C@H]2O)c1O	inactive	–
NC(=S)Nc1cccc2ccccc12	–	-0.0445% [at 3.72 µM] (inactive)
CC(=O)NC(Cc1ccccc1)C(=O)O (stereo not given)	inactive	–
CC(C)(O)Cc1ccccc1	inactive	–
Cc1ccccc1Br	inactive	–
CC12CCC(CC1=O)C2(C)C (stereo not given)	inactive	–
C=C(C)C1CC=C(C)C(O)C1 (stereo not given)	inactive	–
CC1CCN(CCCC(=O)c2ccc(F)cc2)CC1	inactive	–
C1CCCCCCCCCCC1	–	-0.115% [at 18.6 µM] (inactive)
COC(=O)[C@H]1[C@H]2C[C@@H]3c4[nH]c5cc(OC)ccc5c4CCN3C[C@H]2C[C@@H](OC(=O)COc2ccc(OC)cc2)[C@@H]1OC	inactive	–
CC1=CC(=O)CCC1	inactive	–
CCOC(=O)[C@H](CCc1ccccc1)N[C@@H](C)C(=O)N1CCC[C@H]1C(=O)O	inactive	–
CCCCCC[C@@H](CCC)C(=O)O	inactive	–
CCCCC1CCCCC(=O)O1 (stereo not given)	inactive	–
CC1=CCC2C(C1)C2(C)C (stereo not given)	inactive	–

test: qHTS assay to test for compound auto fluorescence at 590 nm (red) in HEK293 cells (AID 720679); details: red autofluorescence 540/590 nm; series mostly up to 91.3 µM
Summary of the method: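 Each well held 2,000 HEK293 cells in medium containing 10% dialyzed FBS. Following 4-5 hr attachment at 37C, 23 nL test compound or DMSO was added; plates sat overnight, and red fluorescence (540/590nm) was recorded.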

Compound	outcome	fluorescence, % of fluorescent control
CC(=O)OC(C)(C)C	inactive	–
CC(C)(O)c1ccccc1	inactive	–
OCC(CO)(CO)COCC(CO)(CO)CO	inactive	–
C[C@H](O)C(=O)Nc1c(I)c(C(=O)NC(CO)CO)c(I)c(C(=O)NC(CO)CO)c1I	–	0.0561% [at 18.6 µM] (inactive)
CSc1ccc(C=O)cc1	inactive	–
NCC[C@H](O)C(=O)N[C@@H]1C[C@H](N)[C@@H](O[C@H]2O[C@H](CN)[C@@H](O)[C@H](O)[C@H]2O)[C@H](O)[C@H]1O[C@H]1O[C@H](CO)[C@@H](O)[C@H](N)[C@H]1O	inactive	–
CCN1CCN(c2cc3c(cc2F)c(=O)c(C(=O)O)cn3C2CC2)CC1	inactive	–
CCCCCCCCCCCCCCC	inactive	–
C/C=C1\C(=O)C[C@H]2[C@@H]3CCC4=CC(=O)CC[C@]4(C)[C@H]3CC[C@]12C	inactive	–
c1cc(CN2CCCCC2)cc(OCCCNc2nc3ccccc3s2)c1	inactive	–
CC(C)(C)N(CCO)CCO	inactive	–
COc1cc(C)cc(O)c1	inactive	–
COc1ccc(NC(C)=O)cc1	inactive	–
CC(=O)c1ccc(C)cc1	inactive	–
COC(C(=O)O)c1ccccc1 (stereo not given)	inactive	–
COc1ccc(COC=O)cc1	inactive	–
CCCCC=O	inactive	–
C#CC(O)CCCCC (stereo not given)	inactive	–

Compound	outcome	fluorescence, % of fluorescent control
COc1cc(CCC(C)=O)ccc1O	inactive	–
NC(N)=NS(=O)(=O)c1ccc(N)cc1	–	0.29% [at 18.6 µM] (inactive)
NC(=O)c1ncn([C@@H]2O[C@H](CO)[C@@H](O)[C@H]2O)c1O	inactive	–
NC(=S)Nc1cccc2ccccc12	–	-0.0728% [at 3.72 µM] (inactive)
CC(=O)NC(Cc1ccccc1)C(=O)O (stereo not given)	inactive	–
CC(C)(O)Cc1ccccc1	inactive	–
Cc1ccccc1Br	inactive	–
CC12CCC(CC1=O)C2(C)C (stereo not given)	inactive	–
C=C(C)C1CC=C(C)C(O)C1 (stereo not given)	inactive	–
CC1CCN(CCCC(=O)c2ccc(F)cc2)CC1	inactive	–
C1CCCCCCCCCCC1	–	-0.0949% [at 18.6 µM] (inactive)
COC(=O)[C@H]1[C@H]2C[C@@H]3c4[nH]c5cc(OC)ccc5c4CCN3C[C@H]2C[C@@H](OC(=O)COc2ccc(OC)cc2)[C@@H]1OC	inactive	–
CC1=CC(=O)CCC1	inactive	–
CCOC(=O)[C@H](CCc1ccccc1)N[C@@H](C)C(=O)N1CCC[C@H]1C(=O)O	inactive	–
CCCCCC[C@@H](CCC)C(=O)O	inactive	–
CCCCC1CCCCC(=O)O1 (stereo not given)	inactive	–
CC1=CCC2C(C1)C2(C)C (stereo not given)	inactive	–
